{
  "source": "paper PMC8384837",
  "about": "“Expanding the binding specificity for RNA recognition by a PUF domain”",
  "data": [
    {"biological_target": "PUM1 PUF domain R3-CRT (Homo sapiens, UniProt Q14671 828-1176, Q939T)", "sequence (Q14671 828-1176 Q939T)": "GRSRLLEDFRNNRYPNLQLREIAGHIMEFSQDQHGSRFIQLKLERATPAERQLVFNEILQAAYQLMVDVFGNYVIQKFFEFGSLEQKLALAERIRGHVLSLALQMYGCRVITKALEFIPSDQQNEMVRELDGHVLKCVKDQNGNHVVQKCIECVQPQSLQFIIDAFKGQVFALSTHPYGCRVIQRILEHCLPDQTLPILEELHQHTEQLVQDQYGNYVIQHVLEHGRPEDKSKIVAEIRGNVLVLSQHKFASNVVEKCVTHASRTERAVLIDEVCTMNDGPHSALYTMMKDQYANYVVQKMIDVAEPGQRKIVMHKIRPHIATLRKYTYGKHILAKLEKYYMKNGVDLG", "experiment": "yeast three-hybrid, YBZ-1, SC-Leu-His + 0.5 mM 3-AT, 4 days", "settings": "tags: N-Gal4 AD-HA kept; label: inside an RPR1-promoter hybrid RNA with tandem MS2 sites; ssRNA", "summary_of_the_method": "(§1)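 Sequencing with Illumina followed PCR amplification of the repeat regions from transformants grown four days on SC-Leu (input) or SC-Leu-His + 0.5 mM 3-AT (selection). The transformants were strain YBZ-1 with a LexA–MS2 coat fusion and a HIS3 reporter, carrying Pumilio-1 PUF domain libraries and matching RNA elements. The interaction score is the log change in variant frequency from input to selection, computed in log2 with a pseudocount of 1 for absent variants.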", "values": [
      {"sequence": "GGCUAGAACUAGUGGAUCCCCCGGCGCCCGGCGGCUCGAGCCCGGGUAAGUGUAAUUAGUCUGCAUGCCGCCGGGCGCCAUGCCUGCAGGUCGACUCUAGAAAACAUG", "binding signal": "1.12 log2 enrichment (interaction score)"},
      {"sequence": "GGCUAGAACUAGUGGAUCCCCCGGCGCCCGGCGGCUCGAGCCCGGGUAAGUGUAAAUAGUCUGCAUGCCGCCGGGCGCCAUGCCUGCAGGUCGACUCUAGAAAACAUG", "binding signal": "3.85 log2 enrichment (interaction score)"},
      {"sequence": "GGCUAGAACUAGUGGAUCCCCCGGCGCCCGGCGGCUCGAGCCCGGGUAAGUGUAAGUAGUCUGCAUGCCGCCGGGCGCCAUGCCUGCAGGUCGACUCUAGAAAACAUG", "binding signal": "1.54 log2 enrichment (interaction score)"}
    ]},
    {"biological_target": "PUM1 PUF domain R3-GRD (Homo sapiens, UniProt Q14671 828-1176, C935G;Q939D)", "sequence (Q14671 828-1176 C935G/Q939D)": "as the sequence (Q14671 828-1176 Q939T) above, with C108G, T112D counted along it", "experiment": "yeast three-hybrid, YBZ-1, SC-Leu-His + 0.5 mM 3-AT, 4 days", "settings": "tags: N-Gal4 AD-HA kept; label: inside an RPR1-promoter hybrid RNA with tandem MS2 sites; ssRNA", "summary_of_the_method": "as §1", "values": [
      {"sequence": "GGCUAGAACUAGUGGAUCCCCCGGCGCCCGGCGGCUCGAGCCCGGGUAAGUGUAAUUAGUCUGCAUGCCGCCGGGCGCCAUGCCUGCAGGUCGACUCUAGAAAACAUG", "binding signal": "2.16 log2 enrichment (interaction score)"},
      {"sequence": "GGCUAGAACUAGUGGAUCCCCCGGCGCCCGGCGGCUCGAGCCCGGGUAAGUGUAAAUAGUCUGCAUGCCGCCGGGCGCCAUGCCUGCAGGUCGACUCUAGAAAACAUG", "binding signal": "4.82 log2 enrichment (interaction score)"},
      {"sequence": "GGCUAGAACUAGUGGAUCCCCCGGCGCCCGGCGGCUCGAGCCCGGGUAAGUGUAAGUAGUCUGCAUGCCGCCGGGCGCCAUGCCUGCAGGUCGACUCUAGAAAACAUG", "binding signal": "6.36 log2 enrichment (interaction score)"}
    ]}
  ]
}
